PubChem BioAssay AID1671192 (National Center for Advancing Translational Sciences (NCATS), 2021)
Records with an inconclusive call do not appear. Values without a mark were called inactive. Calls come from the whole dose curve; as a rule, active = well fitted curve in the direction sought with a large enough effect; inconclusive = small, poorly fitted or top-dose-only effect, or another doubt; inactive = no such curve, though single readings can be large or run the other way.

Molecular target: Polyunsaturated fatty acid lipoxygenase ALOX15 (Homo sapiens) (UniProt P16050)
Sequence (P16050 whole entry, looked up): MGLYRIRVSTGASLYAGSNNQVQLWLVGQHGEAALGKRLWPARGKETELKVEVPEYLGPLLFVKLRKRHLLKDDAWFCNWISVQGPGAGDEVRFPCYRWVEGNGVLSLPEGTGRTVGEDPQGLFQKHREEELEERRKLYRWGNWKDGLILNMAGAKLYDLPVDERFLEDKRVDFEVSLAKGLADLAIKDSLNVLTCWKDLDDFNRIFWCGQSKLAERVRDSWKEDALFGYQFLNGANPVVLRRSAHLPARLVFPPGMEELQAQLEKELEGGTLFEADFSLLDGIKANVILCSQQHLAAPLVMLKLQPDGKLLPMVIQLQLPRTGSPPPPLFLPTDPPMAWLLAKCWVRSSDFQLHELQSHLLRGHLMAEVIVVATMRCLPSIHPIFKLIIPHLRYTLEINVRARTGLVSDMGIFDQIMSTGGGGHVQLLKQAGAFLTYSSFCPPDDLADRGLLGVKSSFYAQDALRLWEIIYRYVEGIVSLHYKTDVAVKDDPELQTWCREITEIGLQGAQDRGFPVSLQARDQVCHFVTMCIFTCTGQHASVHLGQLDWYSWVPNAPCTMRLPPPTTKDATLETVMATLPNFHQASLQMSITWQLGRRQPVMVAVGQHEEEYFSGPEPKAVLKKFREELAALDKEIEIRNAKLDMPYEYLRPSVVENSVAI
Test: Counterscreen qHTS for inhibitors of human arachidonate 12S-lipoxygenase (ALOX12): ALOX15 Assay; note: 0% is about no effect
Settings: purified ALOX15 enzyme activity; series mostly up to 110 µM; activity change, negative = inhibition: at the top concentration
Method in brief: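 Purified human ALOX15 (15hLO-1) at 40 nM in 25 mM HEPES, 0.01% Triton X-100, pH 7.5, preincubated with compound 15 min at RT. Then 50 uM arachidonic acid for 30 min; hydroperoxide detected by Fe-xylenol orange as the 573/405 nm absorbance ratio.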

Compound | activity change, negative = inhibition
CC(=O)NCCC(=O)N1Cc2ccccc2CC2(CCCN2CC2CCNCC2)C1 (configuration not stated) | -22.8%
CN1CC(=O)N(C2CCNCC2)Cc2c(NC3CCCCC3)ncnc21 | -5.17%
COc1ccc(CN2CCCC3(Cc4ccccc4CNC3=O)C2)cc1 (configuration not stated) | -6.45% [at 146 µM]
CSc1ccc(-c2ccc(C=O)cc2)cc1 | -27.8% [at 233 µM]
CCc1nc2c(c(-c3ccc(OC)cc3)n1)CN([S+](=O)([O-])c1cccc(OC)c1)CC2 | -24.4%
O=C(c1ccc(C(F)(F)F)cc1)N1CCn2c(nnc2C2CCCNC2)C1 (configuration not stated) | -17.4%
O=C1NCc2ccccc2CC12CCN(Cc1c[nH]c3ccccc13)C2 (configuration not stated) | 8.74%
CNCc1cccn1C | -3.02% [at 233 µM]
CN1CC(=O)N(C2CCNCC2)Cc2c(NCCc3cccc(F)c3)ncnc21 | -17.2%
O=C(N1CCCCC1)N1CCCC(c2nnc3n2CCNC3)C1 (configuration not stated) | 7.4% [at 146 µM]
O=C(c1ccccc1)N1CCn2c(nnc2C2CCNCC2)C1 | -2.91% [at 146 µM]
O=C1NCc2ccccc2CC12CCN(Cc1c(F)cccc1Cl)CC2 | -31.6%
O=C1NCc2ccccc2CC12CCN(Cc1cccc(OC(F)(F)F)c1)C2 (configuration not stated) | 3%
CCCN1CCC2(Cc3ccccc3CN(C(=O)CCCC(=O)O)C2)C1 (configuration not stated) | -22.9%
CN1CC(=O)N(C2CCNCC2)Cc2c1ncnc2N1CCc2ccccc2C1 | -21.4%
NCc1ccc(-c2ccccn2)cc1 | -4.33% [at 233 µM]
C[S+](=O)([O-])N1CC2(Cc3ccccc3NC2=O)C1 | 0.0174% [at 146 µM]
CCOCCCNc1ncnc2c1CN(C1CCCNCC1)C(=O)CN2C (configuration not stated) | 1.99%
CN1CC(=O)N(C2CCCNC2)Cc2c(NCC3CCCCCC3)ncnc21 (configuration not stated) | -11.2%

Compound | activity change, negative = inhibition
CC(=O)N1CCC2(CC1)CN(C(=O)Cc1csc(N)n1)Cc1ccccc1O2 | -4.11%
Cc1ccc(-c2ccccc2CN)cc1Cl | -12% [at 146 µM]
FC(F)(F)c1ccc(CN2CCCC3(CC(c4cccc(C(F)(F)F)c4)=NO3)C2)cc1 (configuration not stated) | -20.9%
C[C@H](C(=O)N1Cc2ccccc2CC2(CCN(C)C2)C1)c1ccccc1 (some centres not stated) | -1.29%
O=[S+]([O-])(c1ccccc1)N1CC(Oc2ccc3c(c2)OCO3)C1 | -9.22% [at 146 µM]
CC(CO)Nc1ncnc2c1CN(C1CCCNCC1)C(=O)CN2C (configuration not stated) | -29% [at 146 µM]
CN(C)c1ccc(CN2CCn3c(nnc3C3CCNCC3)C2)cc1 | -15.9%
CC1CCCCC1Nc1ncnc2c1CN(C1CCCNCC1)C(=O)CN2C (configuration not stated) | -23.7%
COc1ccc(CN2CCCC23Cc2ccccc2CNC3=O)cc1OC (configuration not stated) | -13.2%
CC(C)[S+](=O)([O-])N1CCCC1c1nnc2n1CCNC2 (configuration not stated) | -2.34% [at 146 µM]
O=C(N1CCCCC1)N1CCCC1c1nnc2n1CCNC2 (configuration not stated) | -11.3%
O=C1NCc2ccccc2CC12CCN(Cc1ccc(F)cc1)C2 (configuration not stated) | -11.6% [at 146 µM]
CC(C)NC(=O)N1CCC(c2nnc3n2CCNC3)CC1 | 6.45% [at 146 µM]
O=C(NCc1ccncc1)c1cc(C2CC2)nc2c1c(C1CCCN1)nn2-c1ccccc1 (configuration not stated) | 5.49%
O=C1NCc2ccccc2CC12CCN(Cc1cc(O)cc(O)c1)CC2 | -26.5%
COCCNc1nc2c([S+](=O)([O-])c3cc(OC)ccc3OC)nnn2c2ccccc12 | 4.89%
O=C1NCc2ccccc2CC12CCN(Cc1cccc(F)c1F)CC2 | -27.9%
NCC(=O)N1CCC2(CC1)CN(C(=O)c1ccc(Cl)cc1)CCO2 | 14.2%
